# IL-1B inflam inh: inhibitors of inflammasome signaling (IL-1 beta secretion); THP-1 LPS/ATP IL-1B secretion, AlphaLISA, 16 h; stronger effect = lower value; activity change, % at 57.5 µM; hit rate 4.7% among 360,000; AID 743279; in the data active means activity change below about -50%; inconclusive means mostly about -30% to -49%; further: on the % scale 0 is the no-effect control and ±100 the full control effect
#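 Secreted IL-1B measured by AlphaLISA bead assay after 16 h compound exposure of THP-1 cells; compounds (final up to 57.5 uM) added 1 h before LPS (250 ng/mL) and ATP (1.25 mM) stimulation; lower signal means less secretion.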
# Vif-A3F inh: inhibitors of Vif-A3F interaction | HeLa A3F-eYFP + Vif (tagged APOBEC3F with the HIV-1 protein that degrades it), YFP fluorescence increase | hit rate 0.2% among 390,000 | Potency, µM (highest dose often 46.1 µM), for the others: at the top dose activity, negative = active; further: potency means the concentration at half of the fitted maximal effect; % of control where 0% means no effect; nearly all actives have a fitted effect of over 65% in size
#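 HeLa cells stably expressing Vif plus C-terminally eYFP-tagged A3F were seeded, incubated overnight at 37 deg C, dosed with compound, incubated overnight again at 37 deg C. Yellow fluorescence (Ex 488/Em 500-530) reported blocked Vif-mediated A3F-eYFP degradation.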
# SW480 rerep: induces DNA re-replication in SW480 colon adenocarcinoma cells | hit rate 1.8% among 340,000 | Potency, µM (doses to about 46.1 µM), for inactives: at the top dose re-replication activation, usual class: activators | SW480 DNA re-replication, Hoechst DNA content imaging, 48 h; further: potency means the concentration at half of the fitted maximal effect; % of control where 0% means no effect; nearly all actives have a fitted effect of over 55% in size
#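 Readout is total intensity of Hoechst-stained nuclei, excited at 405 nm and collected at 500-530 nm. Compound treatment lasted 48 hr at 37 C in 5% CO2 before staining.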
# MCF10A rerep: induces DNA re-replication in MCF 10a normal breast cells | MCF 10A DNA re-replication, Hoechst nuclear intensity, 48 h | Potency, µM (top dose mostly 46.1 µM), without a hit: at the top dose activity, positive = re-replication, usual class: activators | hit rate 2.9% among 350,000 | AID 624296; further: potency means the concentration at half of the fitted maximal effect; % of control where 0% means no effect; nearly all actives have a fitted effect of over 50% in size
# Giardia killer: Giardia lamblia killing | Giardia lamblia trophozoite viability | activity change, % at 7.66 µM, hits read low | hit rate 0.15% among 340,000; in the data active means activity change below about -80%; inconclusive means between about -30% and that limit;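 further: parasites exposed to compound for two days anaerobically before the ATP read; on the % scale 0 is the no-effect control and ±100 the full control effect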
#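 Luminescent ATP signal served as the viability read-out, measured 15-30 min after adding ATP detection reagent to trophozoites that had been incubated with compounds for 48 hrs at 37 deg C anaerobically at 100 cells/well.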
# Vif-APOBEC3G blk: blocks the Vif interaction with human APOBEC3G. HeLa A3G-eYFP + Vif (tagged APOBEC3G with the HIV-1 protein that degrades it), YFP fluorescence, overnight. Q9HC16. Potency, µM (highest dose often 46.1 µM), for inactives: at the top dose activity, negative = active, usual class: inhibitors. hit rate 0.076% among 410,000; further: potency means the concentration at half of the fitted maximal effect; on the % scale 0 is the no-effect control and ±100 the full control effect; nearly all actives have a fitted effect of over 60% in size
# Target sequence (Q9HC16 whole entry, looked up): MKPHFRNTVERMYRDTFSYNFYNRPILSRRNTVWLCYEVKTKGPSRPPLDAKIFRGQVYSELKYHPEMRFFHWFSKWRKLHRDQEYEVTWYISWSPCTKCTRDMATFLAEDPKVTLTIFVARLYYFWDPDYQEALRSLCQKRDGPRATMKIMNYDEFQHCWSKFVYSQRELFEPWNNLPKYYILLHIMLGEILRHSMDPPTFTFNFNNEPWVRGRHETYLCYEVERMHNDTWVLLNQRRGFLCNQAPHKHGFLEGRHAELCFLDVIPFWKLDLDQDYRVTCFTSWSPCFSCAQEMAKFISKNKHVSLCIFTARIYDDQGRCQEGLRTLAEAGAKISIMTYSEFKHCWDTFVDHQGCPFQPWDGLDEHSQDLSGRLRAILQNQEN
#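 Read-out is eYFP fluorescence (Ex 488/Em 500-530) from Vif-expressing HeLa A3G-eYFP cells; more signal means A3G escaped Vif-mediated degradation. Cells plated overnight, compound pinned in, incubated overnight at 37 deg C.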
# Numbers without * were called inactive; ? = inconclusive; / = no result given; ! = a repeat was not active; [ ] = another dose, or the depositor's remark. In the library only some 6.9% were active in any assay of this set; here they are far more common. Unless noted, the call rests on the fitted dose curve; in most records, active means well fitted curve in the direction sought with a large enough effect; inconclusive means small, poorly fitted or top-dose-only effect, or another doubt; inactive means no such curve, though single readings can be large; an effect the other way counts as inactive or inconclusive.
SMILES,IL-1B inflam inh,Vif-A3F inh,SW480 rerep,MCF10A rerep,Giardia killer,Vif-APOBEC3G blk
CN(C1=NS(=O)(=O)N=C(N(C)c2ccccc2)O1)c1ccccc1,-102*,-10%,/,/,/,?
COc1ccc(C2Nc3cc(OC)ccc3-n3cccc32)cc1 (centres undefined),?,18%,21µM*,16µM*,-18,-6%
C=C(CN(C)C)C(=O)c1ccc(OC2OC(COC(C)=O)C(OC(C)=O)C(OC(C)=O)C2OC(C)=O)cc1 (centres undefined),-101*,5%,5.8µM*,?,-18,-26%
Cc1ccc(-c2csc(NC(=O)C[n+]3cc(-c4ccc(C)cc4)n4c3CCC4)n2)cc1,-94*,-12%,-5%,?,-3,0%
Cc1c(/C=N\NC(=O)C2COc3ccccc3O2)c2ccccc2n1C (centres undefined),3,3%,/,?,-10,-47%
COC(=O)CNC(=O)c1cn(CC(C)C)c(=O)c2cc(OC)c(OC)cc12,15,-5%,-11%,4%,4,-4%
Cc1ccc(OCC(O)Cn2c(=N)n(CCN3CCCCC3)c3ccccc32)cc1 (centres undefined),-50*,1%,?,?,-15,-1%
CCCOc1cccc(C2c3c(oc4cc(C)c(C)cc4c3=O)C(=O)N2CCCN2CCOCC2)c1 (centres undefined),/,6%,/,/,/,4%
COc1ccc(NC(=O)COc2ccccc2)cc1Cl,-20,5%,?,7%,-6,0%
O=C(Nc1ccccc1N1CCCCC1)c1cccs1,41,-3%,7%,21µM*,0,-1%
CCCCN(CCCNC(=O)c1cc(Nc2ccc(OC)c(OC)c2)nc2ccccc12)Cc1ccccc1,/,1%,/,/,/,1%
COc1ccc(C(=O)c2ccc(Cl)cc2)c2ccccc12,-11,-7%,?,9.2µM*,11,?
CCOc1ccc(/C=C2\SC(=S)NC2=O)cc1OC,11,2%,-2%,1%,3,2%
Cc1ccc(OCC(=O)c2cc(C)n(-c3ccccc3)c2C)c([N+](=O)[O-])n1,-5,-7%,-4%,?,-102*,0%
CC(C)Cc1ccc(CN2CCCC(NC(=O)CCN3CCCCC3=O)C2)cc1 (centres undefined),21,10%,?,0%,14,3%
Cc1ccc(C)c(S(=O)(=O)N2CCCC2CNC(=O)C(=O)NCC2CCCO2)c1 (centres undefined),2,2%,5.8µM*,27%,19,-2%
CCOC(=O)c1cn2ccc(C)cc2n1,2,-2%,-56%,5%,-9,10%
O=C1NC(=Nc2ccccc2)S/C1=C\c1cccnc1,-11,-5%,?,0%,3,-1%
CC(C)OC(=O)c1sc2nc(-c3ccccc3)ccc2c1N,-11,-15%,5.8µM*,?,-29,-8%
O=C(CCN1CCC(c2ccccc2)C1)c1cccs1 (centres undefined),-15,1%,-2%,11%,-10,-12%
Cc1cc(CC(=O)O)n(C)c1C(=O)c1ccc(Cl)cc1,7,-1%,-53%,30µM*!,-15,0%
BrC(=C\c1ccccc1)/C=N/N1CCN(Cc2ccccc2)CC1,-20,-2%,3%,6%,-8,-5%
CC(/C=C/c1ccco1)=N\NC(=O)C(O)c1ccccc1 (centres undefined),-2,2%,0%,23µM*,-4,-4%
CSC(SC)=C(C#N)C(=O)c1ccccc1,-89*,0%,?,23µM*,-5,-10%
CC(NCCC(c1ccccc1)c1ccccc1)c1ccccc1 (centres undefined),?,?,7.3µM*,?,-1,-5%
SMILES,IL-1B inflam inh,Vif-A3F inh,SW480 rerep,MCF10A rerep,Giardia killer,Vif-APOBEC3G blk
O=[N+]([O-])c1ccc(O)c(C2CCCCC2)c1,?,11%,?,?,-20,1%
O=C(Nc1ccc(OC(F)(F)F)cc1)c1ccc(S(=O)(=O)N2CCOCC2)o1,-51*,20%,?,16%,17,-3%
COc1ccc(CCn2c(=N)c(S(=O)(=O)c3ccccc3)cc3c(=O)n4ccccc4nc32)cc1,-11,3%,6%,3.7µM*,16,0%
Oc1cc2c(cc1O)[C@@H](c1ccccc1)CNCC2,17,2%,19%,18µM*,-15,2%
CC(C)C1CC(CCNCc2ccc(N(C)C)cc2)(c2ccccc2)CCO1 (centres undefined),-100*,-20%,23%,?,-20,0%
COc1ccc(-c2sc3cc4c(cc3c2C#CC2(O)CCCCC2)OCO4)cc1,-9,-13%,-2%,23µM*,-15,-5%
CC(C)c1ccc(NC(=S)NC2CCN(Cc3ccccc3)CC2)cc1,-89*,-6%,?,28%,2,2%
COc1cccc(NC(=O)CSc2cc(C)[nH]c(=O)n2)c1,/,-6%,/,/,/,4%
COCc1nnc(NC(=O)C2CCN(C(=O)c3ccccc3)CC2)s1,/,/,/,/,12,-4%
O=C(Nc1ccc2oc(-c3cccnc3)nc2c1)c1cccnc1,-9,2%,-19%,7%,-2,-9%
CC[C@@H]1OC(=O)[C@H](C)[C@H](O[C@@H]2C[C@](C)(OC)[C@H](O)[C@H](C)O2)[C@H](C)[C@H](O[C@@H]2O[C@@H](C)C[C@@H](N(C)C)[C@@H]2O)[C@](C)(O)C[C@H](C)C(=NOCOCCOC)[C@H](C)[C@H](O)[C@]1(C)O,/,/,1%[20.6 µM],-4%[20.6 µM],/,/
Cc1cccc(NC(=S)NC(C)CCc2ccccc2)c1 (centres undefined),-96*,?,1%,2%,17,-4%
CCCc1c(-c2ccccc2Br)ncn1Cc1ccccc1OC,1,/,/,/,/,/
O=C(NCCCN1CCOCC1)c1ccc(Cl)cc1,/,/,-4%,-4%,/,/
CCOC(=O)CN1C(=O)/C(=C/c2cccc(Br)c2)Oc2ccccc21,-15,4%,5%,?,16,-3%
O=C(NC(=S)Nc1cccc2cc(O)ccc12)c1ccccc1Br,-13,4%,-3%,-3%,18,-5%
O=C(C1CC1)N1CCc2cc(Br)cc(S(=O)(=O)Nc3ccc(C(F)(F)F)cc3)c21,/,0%,/,/,/,-23%
